Source: PubChem BioAssay AID743286 (National Center for Advancing Translational Sciences (NCATS), 2014)
Hit rate of the full screen: of about 1,100 compounds, about 340 (31%) were called active. Another 40% or so got no clear call; they are omitted. The call rests on the fitted dose curve; in most records, active means well fitted inhibition curve with a large enough effect; inconclusive means small, poorly fitted or top-dose-only effect; inactive means flat fitted curve, though single readings scatter. Only a sample is shown. A call without a number means that no potency is given here.

target: Phosphatidylinositol 5-phosphate 4-kinase type-2 alpha (Homo sapiens) (UniProt P48426); test: qHTS for Inhibitors of PI5P4K: Confirmation in Primary Assay; conditions: PI5P4Kalpha enzyme, ADP-Glo luminescence, 60 min; series mostly up to 76.9 µM; further: nearly all actives have a fitted effect of over 65% in size
Method in brief: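 Enzyme/substrate mix dispensed, compound transferred by pin tool, ATP (5 microM final) added to start; incubated 60 min RT. ADP-Glo reagent 1 (45 min) then reagent 2 (30 min); luminescence measured.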
Potency means the concentration at half of the fitted maximal effect.

Phosphatidylinositol 5-phosphate 4-kinase type-2 alpha (Homo sapiens), sequence (P48426 whole entry, looked up): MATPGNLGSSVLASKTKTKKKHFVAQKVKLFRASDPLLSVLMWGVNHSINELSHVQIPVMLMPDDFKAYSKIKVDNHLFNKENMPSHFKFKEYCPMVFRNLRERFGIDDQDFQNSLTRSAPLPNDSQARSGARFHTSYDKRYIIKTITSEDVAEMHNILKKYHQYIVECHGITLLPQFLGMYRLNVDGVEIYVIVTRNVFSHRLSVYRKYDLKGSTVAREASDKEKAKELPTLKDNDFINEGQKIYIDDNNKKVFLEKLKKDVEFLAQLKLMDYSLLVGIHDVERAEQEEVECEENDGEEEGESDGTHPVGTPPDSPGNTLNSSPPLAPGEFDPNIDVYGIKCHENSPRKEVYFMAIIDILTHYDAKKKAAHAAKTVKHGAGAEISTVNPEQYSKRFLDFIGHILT

Compound	Potency
CN(C)S(=O)(=O)c1cccc(C(=O)OCC(=O)Nc2sccc2C(N)=O)c1	inactive
Cn1nnnc1Sc1ncnc2scc(-c3ccccc3C(F)(F)F)c12	17.8 µM (active)
COc1ccc(CCNC(=O)c2cc(-c3ccco3)nc3ccccc23)cc1	15.8 µM (active)
COCCN(CC(=O)NCC1CCCO1)C(=O)CCC(=O)Nc1ccccn1 (stereo not drawn)	inactive
COc1cc(OC)cc(-c2nnc(NC(=O)CCS(=O)(=O)c3ccc(C)cc3)o2)c1	inactive
COc1cc(C(=O)Nc2scc(-c3ccc(Br)cc3)c2C(=O)O)cc(OC)c1OC	5.62 µM (active)
O=C(NCc1ccco1)c1ccc([N+](=O)[O-])o1	31.6 µM (active)
O=c1cc(-c2ccccc2)[nH]n1-c1nc2ccccc2[nH]1	15.8 µM (active)
CCc1nnc(NC(=O)c2cc(-c3ccc(C)o3)nc3ccccc23)s1	inactive
Clc1ccc2nc(CSc3nc4ccccc4o3)cn2c1	inactive
CCC1CCCCN1C(=O)Cn1nc([N+](=O)[O-])c(Cl)c1C (stereo not drawn)	inactive
O=S(=O)(c1ccc(Br)cc1)N1CCCc2ccccc21	inactive
Cc1sc(NC(=O)c2sc3nc4c(C)cccc4cc3c2N)c(C#N)c1C	11.2 µM (active)
O=C(Nc1nccs1)c1cc(-c2ccco2)nc2ccccc12	3.98 µM (active)
COc1ccc(CCCc2nnc(SCc3nc4ccccc4c(=O)[nH]3)n2C)cc1	inactive
O=C(Nc1nnc(SCc2ccc(Cl)cc2)s1)c1ccco1	inactive
N#CC1=C2SCN(c3ccccc3)CN2C(=O)CC1c1ccccc1Cl (stereo not drawn)	25.1 µM (active)
COC(=O)Cc1c(C)nc2nc(-c3ccc(C)cc3)[nH]n2c1=O	6.31 µM (active)
Nc1cc(-c2ccncc2)c[nH]c1=O	inactive
CC(=O)NC(c1ccc(C)cc1)c1cc([N+](=O)[O-])c2cccnc2c1O (stereo not drawn)	inactive
COc1ccc(CNC(=O)CCCn2nc(C)c([N+](=O)[O-])c2C)cc1OC	inactive
COc1ccc2ccccc2c1C1CC(=O)N2CN(C3CCCCC3)CSC2=C1C#N (stereo not drawn)	15.8 µM (active)
O=C(Nc1cc(S(=O)(=O)N2CCOCC2)ccc1O)c1ccc(NS(=O)(=O)c2ccc(Cl)s2)cc1	20 µM (active)
Cc1ccc(NC(=O)CN(C)C(=O)COc2ccc(C(=O)c3ccc(F)cc3)cc2)cc1	inactive
C[C@H](CO)N1C[C@H](C)[C@@H](CN(C)S(=O)(=O)c2ccc3c(c2)OCCCO3)OCc2cnnn2CCCC1=O	inactive

Compound	Potency
COc1ccc(CCn2c(O)cc3nn(-c4nc5ccccc5s4)c(=O)c-3c2C)cc1	11.2 µM (active)
CCCN(C(=O)c1cc(-c2ccco2)nc2ccccc12)c1c(N)n(Cc2ccccc2)c(=O)[nH]c1=O	15.8 µM (active)
COCCn1c(SCC(=O)Nc2cccc(S(N)(=O)=O)c2)nc2cc(Cl)ccc2c1=O	inactive
O=C(Nc1ccc2c(c1)OCCO2)c1ccccc1F	inactive
Cc1cccc(C)c1NC(=O)C(c1ccccc1)n1c(=O)c(-c2ccco2)nc2ccccc21 (stereo not drawn)	inactive
CN(C)c1ccc2nc3ccc(=O)cc-3sc2c1	11.2 µM (active)
O=C(COC(=O)c1ccc(NS(=O)(=O)c2cccs2)cc1O)Nc1nc2ccccc2s1	20 µM (active)
Cc1cc2nc(-c3ccco3)c(Cc3cccc(F)c3)n2c(C)c1Br	6.31 µM (active)
CC(C)NC(=O)N1c2ccccc2Sc2ccccc21	inactive
Cc1ccc(CSCC(=O)N2CCOCC2)cc1	inactive
COCc1c(C(=O)N2CCc3ccccc32)oc2ccccc12	inactive
CC(C)(C)NC(=O)C(c1ccc(C#N)cc1)n1c(=O)c(-c2ccco2)nc2ccccc21 (stereo not drawn)	inactive
O=C(OCc1nnc(-c2ccccc2)o1)c1ccc2ccccc2n1	inactive
O=C(COc1ccccc1)Nc1cccc(-c2ccc(N3CCOCC3)nn2)c1	inactive
O=S(=O)(c1ccccc1)c1nc(-c2ccco2)oc1N1CCCCCC1	inactive
O=C(N[C@@H](Cc1ccccc1)C(=O)OCc1ccccc1)c1nc[nH]c1C(=O)NC(c1ccccc1)c1ccccc1	inactive
Cc1ccc([N+](=O)[O-])cc1Nc1nc(N2CCOCC2)nc(N2CCOCC2)n1	inactive
CNC(=O)c1nc(C)n(-c2ccc(Cl)cc2Cl)n1	inactive
O=S(=O)(O)c1cc(O)c2cc(Nc3ccccc3)ccc2c1	2 µM (active)
O=C(NC(c1ccc(Cl)cc1)c1cc(Cl)c2cccnc2c1O)c1cccnc1 (stereo not drawn)	22.4 µM (active)
CCOC(=O)c1nnn(-c2ccccc2)c1C	inactive
NC(=O)c1ccsc1NC(=O)c1ccc([N+](=O)[O-])o1	12.6 µM (active)
COc1ccc(OC)c(C2CC(=O)N3CN(c4cccc(Cl)c4)CSC3=C2C#N)c1 (stereo not drawn)	inactive
Cc1ccnc2nc(C(=O)OCC(=O)NC3CCCC(C)C3C)nn12 (stereo not drawn)	inactive
O=C(CSc1nc(-c2ccccc2)cc(=O)[nH]1)N1CCc2ccccc21	inactive

Compound	Potency
C[C@H](NC(=O)c1nc[nH]c1C(=O)N[C@@H](C)C(=O)OC(C)(C)C)C(=O)OC(C)(C)C	inactive
COc1ccc2c(c1)c(=O)oc1c(C)c(OCc3cc(C(=O)O)oc3C)ccc12	17.8 µM (active)
CCNC(=O)c1ccccc1SCC(=O)Nc1ccc(F)cc1	inactive
CCN(CC(=O)Nc1ccc(NC(C)=O)cc1)Cc1c(O)ccc2cc(Br)ccc12	15.8 µM (active)
Cc1ccc(NC(=O)Nc2cccs2)cc1	inactive
CCOC(=O)C1=C(CC)Nc2ccccc2N=C1NC(=O)c1ccc(S(=O)(=O)N(C)C)cc1	inactive
COCc1ccc2oc(C(=O)O)cc2c1	inactive
CCOc1ccc(OCc2ccc(C(=O)N3CCOCC3)cc2)cc1	inactive
Fc1cccc(Cc2c(-c3ccco3)nc3ccc(Cl)cn23)c1	inactive
N=c1oc2ccc3ccccc3c2cc1C(N)=S	inactive
Cn1c(=O)c2[nH]c(-c3ccc(S(=O)(=O)O)cc3)nc2n(C)c1=O	12.6 µM (active)
Cc1nc2ccccc2nc1OCC(=O)NCc1ccc2c(c1)OCO2	inactive
O=C(CSc1nc2[nH]c(=O)cc(O)c2s1)Nc1ccc(Cl)c(C(F)(F)F)c1	inactive
CCN(CC)C(=O)COC(=O)c1cc(-c2ccco2)nc2ccccc12	12.6 µM (active)
O=C(OCC(=O)N1CCCCCC1)c1ccc(Cl)c(S(=O)(=O)N2CCCC2)c1	inactive
Cc1ccc(-c2csc(NC(=O)c3ccno3)n2)cc1	28.2 µM (active)
Cc1ccc(CNC(=O)c2ccc(-n3cccc3)cc2)cc1	12.6 µM (active)
O=C(Nc1nnc(-c2ccc(Cl)cc2)o1)c1nc2ccccc2s1	14.1 µM (active)
Cc1ccc(NC(=O)CN(C)C(=O)c2cccc(-n3cccc3)c2)cc1	20 µM (active)
COC(=O)C1CCN(C(=O)c2cc(-c3ccco3)nc3ccccc23)CC1	3.98 µM (active)
NC(=O)c1ccc(-n2c(CCC(=O)O)ccc2-c2cccs2)cc1	3.98 µM (active)
CC(C)(C)NC(=O)Nc1ccc(Cn2cc(C(F)(F)F)ccc2=O)cc1	inactive
O=c1oc2cc(O)ccc2cc1-c1ccc(F)cc1	inactive
CN1CCN(C(c2ccccc2)c2ccc(Cl)cc2)CC1 (stereo not drawn)	inactive
CC(C)N(CCC(=O)c1ccc2ccccc2c1)Cc1ccccc1	inactive

Compound	Potency
O=C(Oc1ccc(N(Cc2cccs2)C2=NS(=O)(=O)c3ccccc32)cc1)c1ccccc1Cl	inactive
CCC(C)n1c(SCC(=O)Nc2ccc3[nH]c(=O)[nH]c3c2)nc2ccccc2c1=O (stereo not drawn)	inactive
CCc1ccc(N2CSC3=C(C#N)C(c4cccs4)CC(=O)N3C2)cc1 (stereo not drawn)	12.6 µM (active)
O=C(COC(=O)Cc1ccsc1)Nc1cccc(F)c1	inactive
COc1ccccc1N1CCN(C(=O)c2ccc(C(C)(C)C)cc2)CC1	inactive
COc1ccc(S(=O)(=O)N2CCN(C(=O)c3cc4c(s3)CCC4)CC2)cc1	7.08 µM (active)
CCn1c(C(=O)OC)cc2c1ccn2-c1ccc(F)cc1	inactive
O=C(c1ccc(Br)cc1)c1cc2ccc(O)cc2oc1=O	11.2 µM (active)
CCN(CC)C(=O)c1[nH]cnc1C(=O)Nc1ccc(OC)cc1	inactive
COC(=O)c1c(NC(C)=O)sc(C(=O)Nc2ccccc2)c1C	inactive
CN(CC(=O)Nc1cccc(F)c1)C(=O)c1cccc(-n2cccc2)c1	10 µM (active)
COc1ccccc1Cc1c(-c2ccco2)nc2cc(C)c(Br)c(C)n12	inactive
Cc1cc2[nH]c3c4ccccc4nc(C)c3c2cc1C	28.2 µM (active)
COc1ccc(NC(=O)CSc2sc3c(O)cc(=O)[nH]c3c2C#N)c(OC)c1	14.1 µM (active)
CC(C)(NC(=O)c1ccccc1)c1nc2ccccc2s1	inactive
O=C(NCCCCc1ccccc1)c1cccc(NC(=O)C2CC2)c1	inactive
Cc1cc(C)c2c(N)c(C(=O)Nc3c(C)n(C)n(-c4ccccc4)c3=O)sc2n1	inactive
CCOC(=O)N1CCN(C(=O)CCS(=O)(=O)c2ccc3c(c2)CCN3C(=O)CC)CC1	inactive
CCOC(=O)C1=C(N)N(c2ccccc2)C(=O)C1	inactive
C[C@H](NC(=O)c1cc2c(cn1)[nH]c1ccccc12)C(=O)O	10 µM (active)
O=C(Nc1ccc(-c2nc3ncccc3o2)cc1)c1ccco1	inactive
CC(=O)c1ccc(NC(=O)c2noc3c2CCC3)cc1	35.5 µM (active)
CC(C)C(=O)N1CCN(c2ccccc2NC(=O)c2ccco2)CC1	inactive
